Screening data deposited in PubChem BioAssay by National Center for Advancing Translational Sciences (NCATS).
Six1-Eya2 blk – Six1/Eya2 interaction inhibition; Q15475+O00167; AlphaScreen GST-Six1/His-Eya2 binding, biochemical; hits give low values; activity change, % (no concentration beside the values); 0.56% of 360,000 active; AID 651725; in the data active = activity change below about -65%; inconclusive = mostly about -30% to -63%
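Homogeneous AlphaScreen proximity assay pairing GST-Six1 with His-tagged Eya2 (added as 5X mix: 250 nM and 500 nM) in 50 mM Tris pH 8.0, 300 mM NaCl, 1 mM TCEP. Glutathione donor and nickel acceptor beads; 1 h, 37 °C, dark.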
TDP1 block – blocks human tyrosyl-DNA phosphodiesterase 1; Potency, µM (titrated, usually from 130 µM), most hits filed as inhibitors; recombinant TDP1, AlphaScreen DNA substrate cleavage; 0.28% of 350,000 active; AID 485290; note: nearly all actives have a fitted effect of over 40% in size
Target sequence (Q9NUW8 whole entry, looked up): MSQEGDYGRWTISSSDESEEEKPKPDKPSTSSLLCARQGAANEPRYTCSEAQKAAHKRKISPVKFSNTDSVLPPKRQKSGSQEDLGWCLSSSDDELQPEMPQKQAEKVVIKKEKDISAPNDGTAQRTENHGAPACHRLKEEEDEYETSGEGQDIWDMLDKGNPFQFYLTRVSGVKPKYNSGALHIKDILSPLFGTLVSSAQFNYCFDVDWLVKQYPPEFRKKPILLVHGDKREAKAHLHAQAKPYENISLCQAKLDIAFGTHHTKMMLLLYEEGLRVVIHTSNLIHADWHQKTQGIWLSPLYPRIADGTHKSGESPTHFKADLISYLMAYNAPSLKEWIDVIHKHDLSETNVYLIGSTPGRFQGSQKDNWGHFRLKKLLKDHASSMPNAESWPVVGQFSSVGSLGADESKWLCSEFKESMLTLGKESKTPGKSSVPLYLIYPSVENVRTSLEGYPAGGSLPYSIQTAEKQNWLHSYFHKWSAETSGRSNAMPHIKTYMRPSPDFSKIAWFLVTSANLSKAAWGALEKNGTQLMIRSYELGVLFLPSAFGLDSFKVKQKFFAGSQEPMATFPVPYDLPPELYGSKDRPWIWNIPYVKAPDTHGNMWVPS
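Here, a 5' biotin and 3' phosphotyrosine-FITC DNA oligonucleotide reports Tdp1 activity: intact substrate bridges AlphaScreen beads, while cleavage leaves a 3' phosphate and drops signal. All incubations at room temperature.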
TDP1 cell CPT – DT40-hTDP1 cell growth loss with CPT | chicken DT40 Tdp1-/-;hTDP1 cells + 20 nM CPT, ATP luminescence, 48 h | Potency, µM (doses to about 46.2 µM), usual class: inhibitors | 12% of 420,000 active; note: nearly all actives have a fitted effect of over 55% in size
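Chicken DT40 Tdp1-/- cells complemented with human TDP1, 400 cells/well, exposed to compounds plus 20 nM camptothecin for at least 48 h at 37 C; viability read as ATP content by CellTiter-Glo luminescence.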
DT40 TDP1 no CPT – qHTS for Inhibitors of human tyrosyl-DNA phosphodiesterase 1 (TDP1): qHTS in cells in absence of CPT | DT40 Tdp1-/- hTDP1 cells, no CPT, ATP luminescence, 48 h | Potency, µM (doses to about 46.2 µM), usual class: inhibitors | 15% of 420,000 active | AID 686978, 2013; note: nearly all actives have a fitted effect of over 55% in size
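Chicken DT40 Tdp1-/- cells complemented with human TDP1, screened without camptothecin (DMSO vehicle only), 400 cells/well. Compounds pin-transferred, cells incubated at 37 °C for at least 48 hr. Growth read as ATP-dependent luminescence (CellTiter-Glo, 30 min at RT).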
CtBP-E1A blk – inhibitors of CtBP/E1A interaction | AlphaScreen GST-E1A/His-CtBP binding, 1536-well; hits give low values | activity change, % (no concentration beside the values) | 0.49% of 340,000 active; in the data active = activity change below about -65%; inconclusive = mostly about -30% to -63%
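AlphaScreen with 125 nM GST-E1A and 125 nM His-CtBP (5X stocks) in Tris pH 8.0, 300 mM NaCl, BSA, Tween 20, TCEP. Compounds preincubated 2 h at 37 deg C, then glutathione donor/nickel acceptor beads added for 1 h at 37 deg C in dark.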
IL1B secr inh – blocks inflammasome-driven IL-1 beta release | THP-1 LPS/ATP IL-1B secretion, AlphaLISA, 16 h; hits give low values | activity change, % at 57.5 µM | 4.7% of 360,000 active; in the data active = activity change below about -50%; inconclusive = mostly about -30% to -49%
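Secreted IL-1B measured by AlphaLISA bead assay after 16 h compound exposure of THP-1 cells; compounds (final up to 57.5 uM) added 1 h before LPS (250 ng/mL) and ATP (1.25 mM) stimulation; lower signal means less secretion.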
Of the large screens only hits and unclear results are named; the others gave an inactive call. Hits are enriched below; roughly 18% of the tested compounds scored in any of these assays. Unless noted, calls come from the whole dose curve; as a rule, active = well fitted curve in the direction sought with a large enough effect; inconclusive = small, poorly fitted or top-dose-only effect, or another doubt; inactive = no such curve, though single readings can be large; an effect the other way counts as inactive or inconclusive.

CCCCC(=O)NC(c1ccc(Cl)cc1Cl)c1ccc2cccnc2c1O (stereo not given)	TDP1 cell CPT 6.5µM, DT40 TDP1 no CPT 2.9µM, CtBP-E1A blk inconclusive (no result: TDP1 block)
CSCC[C@@H](C(=O)NCCCCCCCCCCC(=O)N1CCNCC1)n1cc(CCO)nn1	DT40 TDP1 no CPT inconclusive
CCOC(=O)C1CCN(Cc2cc(=O)n3c(-c4ccccc4)csc3n2)CC1	none
Cc1ccc(CCNC(=O)c2ccc(CS(=O)(=O)Cc3ccccc3F)o2)cc1	TDP1 cell CPT inconclusive, DT40 TDP1 no CPT 16µM
CCOc1ccc(/C=N/NC(=O)Cc2ccccc2)cc1CN1CC2CC(C1)c1cccc(=O)n1C2 (stereo not given)	TDP1 cell CPT inconclusive, DT40 TDP1 no CPT 21µM, IL1B secr inh -104
N#Cc1c(NC(=O)CSc2nc(N)cc(=O)[nH]2)sc2c1CCCCCC2	TDP1 cell CPT inconclusive, DT40 TDP1 no CPT inconclusive
CN(c1ccc(C(=O)N2CCN(Cc3ccccc3)CC2)cc1)S(=O)(=O)c1ccccc1	DT40 TDP1 no CPT 15µM, IL1B secr inh inconclusive
Cc1ccc(S(=O)(=O)CCC(=O)Nc2nc3c(s2)CCCC3)cc1	TDP1 cell CPT inconclusive, DT40 TDP1 no CPT 29µM
CCOC(=O)C1CCN(C(=O)c2ccc3c(=O)n4nc(Nc5ccccc5)sc4nc3c2)CC1	TDP1 cell CPT 20.6µM, DT40 TDP1 no CPT 14.6µM
NC(=O)CSc1nnc(-c2cnccn2)n1Cc1ccco1	none
O=C(/C=C/c1ccc(S(=O)(=O)N2CCOCC2)cc1)NC(=S)Nc1ccc(N2CCOCC2)cc1	DT40 TDP1 no CPT inconclusive, IL1B secr inh -76
O=C1C(Cc2ccccc2)SC(=Nc2ccccc2)N1c1ccccc1 (stereo not given)	DT40 TDP1 no CPT inconclusive
O=C(Nc1cccnc1)c1cnn2c(C(F)F)cc(C3CC3)nc12	Six1-Eya2 blk inconclusive, TDP1 cell CPT 15µM, DT40 TDP1 no CPT 5.2µM
CCCc1cc2c(=O)c(-c3ccc4c(c3)OCCO4)coc2cc1OS(C)(=O)=O	TDP1 cell CPT inconclusive, DT40 TDP1 no CPT inconclusive, IL1B secr inh -54
Cc1cccc2nc(-c3ccccn3)c(Nc3ccc(F)cc3)n12	TDP1 cell CPT 11.6µM, DT40 TDP1 no CPT 18.4µM (no result: Six1-Eya2 blk, CtBP-E1A blk, IL1B secr inh)
O=C1C=C(c2cc(Cl)cc(Cl)c2)C[C@@H](c2ccc3c(c2)OCO3)C1	none
CC(=O)N1CCC(N(CCCOC(C)C)C(=O)Nc2ccc(Cl)cc2)CC1	none (no result: TDP1 block)
O=C(Nc1nc2ccc(Oc3ccccc3)cc2s1)c1cc([N+](=O)[O-])ccc1N1CCOCC1	Six1-Eya2 blk inconclusive, TDP1 cell CPT inconclusive, DT40 TDP1 no CPT 13µM
CC(OC(=O)c1ccc(Cl)nc1)C(=O)NC1(C#N)CCCCC1 (stereo not given)	none (no result: TDP1 block)
CCN(c1ccccc1)S(=O)(=O)c1ccc(Cl)c(NC(=O)CN(C)Cc2cccc(F)c2)c1	TDP1 cell CPT 16µM, DT40 TDP1 no CPT 18µM (no result: TDP1 block)
Cc1cccc(NCc2nnc3n2CCCCC3)c1C	DT40 TDP1 no CPT inconclusive (no result: Six1-Eya2 blk, CtBP-E1A blk, IL1B secr inh)
O=C(O)c1ccccc1C(=O)Nc1nc(-c2ccc3ccccc3c2)cs1	none (no result: CtBP-E1A blk)
CCc1ccccc1NC(=O)c1sc(-n2nc(C)c(Cc3ccc4c(c3)OCO4)c2C)nc1C	TDP1 cell CPT inconclusive, DT40 TDP1 no CPT 18µM (no result: Six1-Eya2 blk, CtBP-E1A blk, IL1B secr inh)
Cc1ccc2c(c1)c1c3n2CC(=C2C(=O)OC(C)(C)OC2=O)NC3CCC1 (stereo not given)	TDP1 cell CPT 21µM, DT40 TDP1 no CPT 21µM
CS(=O)(=O)c1ccc(-c2sc3ccccc3c2C#CCCO)cc1	TDP1 cell CPT 16µM, DT40 TDP1 no CPT inconclusive
CC(CS(=O)(=O)c1ccc2c(c1)NC(=O)CS2)C(=O)N1CCN(c2cccc(Cl)c2)CC1 (stereo not given)	TDP1 cell CPT 18µM, DT40 TDP1 no CPT inconclusive
COc1ccc(C(=O)Nc2ccc3ccccc3n2)c(OC)c1OC	TDP1 cell CPT inconclusive, DT40 TDP1 no CPT inconclusive, IL1B secr inh -76
Cc1ccc(-c2csc3ncnc(OCC(=O)NC(=O)NCc4ccco4)c23)cc1	TDP1 cell CPT inconclusive, DT40 TDP1 no CPT inconclusive
O=[N+]([O-])c1cc(CN2CCN(c3ccccc3)CC2)c(O)c2ncccc12	Six1-Eya2 blk -90.8, TDP1 cell CPT 2.06µM, DT40 TDP1 no CPT 4.11µM, CtBP-E1A blk -94.6
Cc1ccc(CNC(=O)c2nn(C)c3c2CSc2ccc(C)cc2-3)cc1	TDP1 cell CPT inconclusive, DT40 TDP1 no CPT inconclusive (no result: Six1-Eya2 blk, CtBP-E1A blk, IL1B secr inh)
